Screens from PubChem.
Hits are enriched below; roughly 17% of the tested compounds scored in any of these assays.
ATXN2 expr inh: Primary qHTS for Inhibitors of ATXN expression. HEK-293 ATXN2-luciferase reporter, luminescence, 24 h. Potency, µM (titrated, usually from 57 µM), actives largely listed as inhibitors. 360,000 tested, 0.72% active. AID 1745845, 2022; also: nearly all actives have a fitted effect of over 55% in size
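ATXN2-luciferase reporter cells (luciferase flanked by upstream and downstream ATXN2 gene portions) were treated 24 h at 37 °C with compounds at up to 57 uM. SteadyGlo luminescence gave expression; GF-AFC fluorescence gave viability.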
DT40 TDP1 no CPT: qHTS for Inhibitors of human tyrosyl-DNA phosphodiesterase 1 (TDP1): qHTS in cells in absence of CPT; DT40 Tdp1-/- hTDP1 cells, no CPT, ATP luminescence, 48 h; Potency, µM (titrated, usually from 46.2 µM), hits mostly inhibitors; 420,000 tested, 15% active; AID 686978, 2013; also: nearly all actives have a fitted effect of over 55% in size
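Readout: luminescence from CellTiter-Glo after 30 min in the dark at RT. Cells: DT40 Tdp1-/- with stable hTDP1, 400/well. Exposure: compounds alone, ≥48 hr, 37 °C.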
ATXN viability: Viability Counterscreen for Primary qHTS for Inhibitors of ATXN expression; 400,000 tested, 0.49% active; Potency, µM (doses to about 56.7 µM), usual class: cytotoxic; S2 cells (HEK-293 line with an ATXN2-luciferase reporter) viability, CellTiter-Fluor protease fluorescence, 24 h; AID 651635, 2014; also: nearly all actives have a fitted effect of over 40% in size
HepG2 tox-1: qHTS for Inhibitors of TGF-b: Cytotox Counterscreen | HepG2 CAGA-GFP viability, ATP luminescence, 18 h | Potency, µM (highest dose often 46.1 µM), most hits filed as cytotoxic | 410,000 tested, 0.76% active | AID 588856, 2011
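CellTiter-Glo luminescence gave cytotoxicity after 18 hours at 37 degrees C. The cells were HepG2 CAGA-GFP in 1% FBS DMEM, stimulated with 500 pg/mL TGF-beta after compound addition. %Activity was normalised to no-cell wells (complete cell-killing) and DMSO (no toxicity), and curves were fitted and classified.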
TGFb SMAD3 inh: qHTS for Inhibitors of TGF-b | HepG2 CAGA-GFP TGF-b/SMAD3 reporter, GFP fluorescence, 18 h; TGF-beta stimulated, 500 pg/mL final | Potency, µM (highest dose often 46.1 µM), usual class: inhibitors | 410,000 tested, 1.2% active | AID 588855, 2011; also: nearly all actives have a fitted effect of over 65% in size
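Smad-responsive CAGA-GFP expression was quantified in HEPG2 cells exposed to compounds and 500 pg/mL final TGF-beta for 18 h at 37 degrees C; unstimulated wells defined full inhibition.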
TDP1 cell CPT: qHTS for Inhibitors of human tyrosyl-DNA phosphodiesterase 1 (TDP1): qHTS in cells in presence of CPT; Potency, µM (top dose mostly 46.2 µM), usual class: inhibitors; chicken DT40 Tdp1-/-;hTDP1 cells + 20 nM CPT, ATP luminescence, 48 h; 420,000 tested, 12% active; also: nearly all actives have a fitted effect of over 55% in size
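Cell growth measured by CellTiter-Glo luminescence after a minimum 48 h, 37 C compound exposure with 20 nM CPT in Tdp1-knockout DT40 cells stably expressing hTDP1, seeded 400/well; qHTS titration format.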
TGFb CAGA inh: qHTS for Inhibitors of TGF-b: Confirmation of Cherry Picks | HepG2 CAGA-GFP TGF-b reporter, GFP fluorescence, 18 h; cells stimulated with TGF-beta, 500 pg/mL | Potency, µM (highest dose often 46.1 µM), actives largely listed as inhibitors | shares compounds with TGFb SMAD3 inh | 1,600 tested, 63% active; also: nearly all actives have a fitted effect of over 65% in size
HepG2 tox-2: qHTS for Inhibitors of TGF-b: Cytotox Counterscreen for Cherry Picks. HepG2 CAGA-GFP viability, ATP luminescence, 18 h; cells stimulated with TGF-beta, 500 pg/mL. Potency, µM (titrated, usually from 46.1 µM), most hits filed as inhibitors. shares compounds with TGFb SMAD3 inh. 1,600 tested, 27% active; also: nearly all actives have a fitted effect of over 70% in size
TGFb CCL64 inh: qHTS for Inhibitors of TGF-b: CCL64 Cells Orthogonal Assay for Cherry Picks; shares compounds with TGFb SMAD3 inh; CCL64 CAGA-GFP reporter, TGF-b stimulated, GFP fluorescence, 18 h; Potency, µM (titrated, usually from 46.1 µM), usual class: inhibitors; 1,600 tested, 41% active; also: nearly all actives have a fitted effect of over 65% in size
TGFb COP inh: qHTS for Inhibitors of TGF-b: Hit Validation in HepG2 Cells using COP promoter; shares compounds with TGFb SMAD3 inh; HepG2 COP-GFP TGF-b reporter, GFP fluorescence, 18 h; cells stimulated by added recombinant TGF-beta; Potency, µM (highest dose often 46.1 µM), most hits filed as inhibitors; 1,600 tested, 3% active; also: nearly all actives have a fitted effect of over 70% in size
Numbers stand for hits; – = inactive; ? = inconclusive; · = no result given. Calls follow the shape of the dose curve; as a rule, active = well fitted curve in the direction sought with a large enough effect; inconclusive = small, poorly fitted or top-dose-only effect, or another doubt; inactive = no such curve, though single readings can be large; an effect the other way counts as inactive or inconclusive.

SMILES	ATXN2 expr inh	DT40 TDP1 no CPT	ATXN viability	HepG2 tox-1	TGFb SMAD3 inh	TDP1 cell CPT	TGFb CAGA inh	HepG2 tox-2	TGFb CCL64 inh	TGFb COP inh
Cc1cnc(-n2ncc(C(=O)N(C)CC3CCCN(C)C3)c2C2CC2)nc1-c1cccs1 (centres undefined)	·	–	–	·	·	–	·	·	·	·
COc1cc(C2c3cc4c(cc3OC(NCCc3ccccc3)C2C)OCO4)cc(OC)c1OC (centres undefined)	–	0.82µM	–	–	?	1.03µM	?	–	16.4µM	–
CCOc1cc2c(cc1O)C(=NOC)CC1C2CCC2(C)C(O)CCC12 (centres undefined)	–	0.82µM	–	–	17.8µM	0.92µM	7.31µM	–	7.31µM	–
COc1ccc(-c2[nH]ncc2CN2CCC(O)(c3ccc(Cl)cc3)CC2)cc1	–	10.3µM	–	–	6.31µM	?	?	?	9.2µM	–
COc1cc(OC)cc(C(=O)N[C@H](C(=O)Nc2nc(-c3ccc(OC)c(OC)c3)cs2)C(C)C)c1	·	13µM	–	–	12.6µM	18.4µM	14.6µM	–	–	–
CC1=C(C(=O)N2CCCC(N3CCN(c4ccccc4C)CC3)C2)OCCO1 (centres undefined)	–	?	–	–	–	?	·	·	·	·
OC1(c2ccc(Cl)cc2)CCN(Cc2cn[nH]c2-c2ccc(F)cc2)CC1	–	4.11µM	–	–	3.98µM	13µM	?	?	25.9µM	–
COc1ccc(C(=O)/C(C#N)=N/Nc2cccc([N+](=O)[O-])c2)cc1	·	4.11µM	11.2µM	–	10µM	5.8µM	5.17µM	?	8.2µM	–
Cc1c(C(=O)N/N=C/c2ccc(N(C)C)cc2)[nH]c2ccc(Cl)cc12	–	5.8µM	?	–	4.47µM	5.8µM	2.31µM	–	?	–
COCCNC(=O)C1(C)CCCN(C(=O)CCc2ccccc2)C1 (centres undefined)	–	–	–	–	–	–	·	·	·	·
COc1ccc(NC(=O)C2COc3ccccc3O2)cc1S(=O)(=O)N1CCOCC1 (centres undefined)	–	?	–	–	–	–	·	·	·	·
Clc1ccc(-n2nnnc2Sc2ncnc3sccc23)cc1	?	1.84µM	·	–	10µM	2.31µM	4.61µM	16.4µM	2.91µM	?
COc1cccc(-c2ccc(NC(=O)C3CCCN(Cc4cnc(C)n4C)C3)cc2)c1 (centres undefined)	–	?	?	–	–	?	·	·	·	·
O=C(c1cnccn1)N1CCC2(CCN(Cc3ccncc3)CC2)CC1	·	?	·	·	·	–	·	·	·	·
COc1ccc(-c2csc(NC(C)c3nc4cc(C(F)(F)F)ccc4n3CCOCCO)n2)cc1 (centres undefined)	?	18.4µM	?	–	12.6µM	16.4µM	23.1µM	?	?	–
CC(C)C[C@@H](CN1CCC[C@@H]1CN1C(=S)NC[C@@H]1Cc1ccc(O)cc1)N1C[C@H](Cc2ccc(O)cc2)N(CC2CCCCCC2)C1=S	?	16.4µM	?	–	4.47µM	18.4µM	18.4µM	18.4µM	8.2µM	–
COCCn1c(SCc2nc3scc(-c4ccc(Cl)cc4)c3c(=O)[nH]2)nnc1-c1cccc(C)c1	–	?	?	–	10µM	?	13µM	?	?	–
COc1ccc(F)cc1-c1cc(C(=O)NC2CCCCC2)[nH]n1	–	–	–	–	–	–	·	·	·	·
CN(CC(=O)Nc1cccc(F)c1)C(=O)c1cccc(S(=O)(=O)N2CC3(C)CC2CC(C)(C)C3)c1 (centres undefined)	–	?	?	–	11.2µM	?	16.4µM	–	?	–
CC1=C(Nc2ccc(C(=O)O)cc2)C(=O)c2ccccc2C1=O	–	?	?	–	7.94µM	?	14.6µM	?	–	–
O=C(Nc1ccc(OCc2ccccc2)cc1)Nc1nnc([C@H]2C[C@H](O)[C@@H](CO)O2)s1	–	?	–	–	–	?	·	·	·	·
O=C(CSc1nccn1Cc1ccc(F)cc1)NCc1ccco1	·	–	·	–	–	–	·	·	·	·
CC1CCCCN1S(=O)(=O)c1ccc(S(=O)(=O)NCCc2ccncc2)cc1 (centres undefined)	–	?	?	–	–	?	·	·	·	·
Cc1ccc(Cn2nnc3c(=O)[nH]c(C4CCN(S(=O)(=O)c5cc(C)ccc5C)CC4)nc32)cc1	–	23.1µM	–	–	15.8µM	?	20.6µM	–	?	–
CC1CC(C)C(=O)C(C(CC2CC(=O)NC(=O)C2)OC(=O)CC(=O)c2ccccc2)C1 (centres undefined)	3.55µM	0.411µM	?	–	2.24µM	0.366µM	0.411µM	?	2.59µM	–
SMILES	ATXN2 expr inh	DT40 TDP1 no CPT	ATXN viability	HepG2 tox-1	TGFb SMAD3 inh	TDP1 cell CPT	TGFb CAGA inh	HepG2 tox-2	TGFb CCL64 inh	TGFb COP inh
Cc1ccc2nc(-c3ccccc3)cc(C(=O)Nc3cccnc3)c2c1	–	?	?	–	?	?	·	·	·	·
c1ccc(COc2ccc(OCCCN3CCCCC3)cc2)cc1	–	?	–	–	–	?	·	·	·	·
COc1ccccc1N1CCN(Cc2cc(Br)c(O)c3ncccc23)CC1	3.77µM	9.2µM	?	–	?	6.51µM	?	–	4.11µM	–
O=C(C#Cc1ccccc1)Nc1cccc(F)c1	?	5.8µM	?	–	3.98µM	4.11µM	2.06µM	6.51µM	5.8µM	–
CC1(c2nnc(-c3ccncc3)o2)CC(c2cccc(Cl)c2)=NO1 (centres undefined)	–	–	–	–	–	–	·	·	·	·
CC(C)(C)c1ccc(COn2ccnc2)cc1	·	–	–	–	–	–	·	·	·	·
